Screens: PubChem BioAssay, Broad Institute
NSD2 HMT inh: NSD2 histone methyltransferase inhibitors, primary screen, biochemical, AlphaScreen, single concentration, set 2. hit rate 0.54% among 310,000. inhibition, % at 12.5 µM. AID 743445, 2014. Histone-lysine N-methyltransferase NSD2 (Homo sapiens), O96028. NSD2 peptide methylation, 120 min; in the data active = inhibition above about 50%
MITF TRPM1 inh: inhibitors of MITF-dependent TRPM1 promoter reporter, primary screen, cell-based, SK-MEL-5, single point, luciferase; SK-MEL-5 TRPM1 promoter luciferase, 24 h; inhibition, % at 12.5 µM; hit rate 0.83% among 330,000;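 active = mean inhibition across replicates of 60% or more, whatever share of single replicates reaches that level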
PfHsp90 set2: growth inhibition of PfHsp90-expressing yeast, primary screen, antimalarial PfHsp90 inhibitor project, S. cerevisiae, BacTiter-Glo luminescence, single point, set 2; BacTiter-Glo ATP, 48 h; yeast lacking PDR1 and PDR3 efflux regulators; inhibition, % at 9.4 µM; hit rate 0.32% among 310,000; AID 504621, 2011;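 active = every replicate shows inhibition above about 80%, whatever the replicate mean, limit read from the data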;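 note: 0% = DMSO neutral controls and 100% = 20 µM radicicol positive controls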
MITF TRPM1 HTS: activators of MITF-driven TRPM1 promoter reporter, primary screen, cell-based, SK-MEL-5, luciferase, single point; SK-MEL-5 TRPM1-promoter luciferase, 24 h; % of positive control, neutral wells = 0; activation, % at 12.5 µM; hit rate 0.75% among 300,000; AID 588334, 2011;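 active = mean activation of at least 80% with every replicate also reaching 80%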;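 note: 0% = neutral control wells and 100% = parthenolide positive control wells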
Glyco luc inh: increase of ERlucT glycosylation luciferase signal, primary screen, N-linked glycosylation inhibitor project, D54 ERlucT cells, luminescence, set 2; D54 ERlucT glycosylation luciferase reporter, 24 h; percent of 100 nM tunicamycin response; reporter increase, % at 12.5 µM; hit rate 0.23% among 360,000; AID 588692, 2011;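 active = mean luciferase reporter signal, scaled so untreated is 0 and the glycosylation-blocking control 100, at or above a set limit in every replicate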;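 note: luciferase carries N-glycosylation sites so blocking glycosylation raises the light; 0% = median of neutral control wells and 100% = median of 100 nM tunicamycin wells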
Wnt act: Wnt/beta-catenin pathway activators, primary screen, cell-based, plate reader, single point; AID 743398, 2014; hit rate 1.2% among 300,000; activation, % at 9.35 µM; Wnt/beta-catenin reporter cell assay, activator; in the data active = activation above about 30%, passing the limit was not always enough;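 note: 0% = neutral control wells and 100% = positive control wells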
Alpha artifact: AlphaScreen signal interference with preloaded methylated product, dose response, artefact control for NSD2 inhibitor project, biochemical, cherry-picked samples; shares compounds with NSD2 HMT inh; AlphaScreen artifact counterscreen, preloaded methylated H4 peptide; AC35, µM (doses to about 10 µM), for the others: at the highest dose activity change, negative = signal loss; hit rate 9.4% among 1,500; AID 1053174, 2014; call rule not given here
Numbers without * were called inactive; · = no result shown; + = active, no number. A selection: hits, their analogues and other compounds. The true share with any hit is near 2.9%.

SMILES | NSD2 HMT inh | MITF TRPM1 inh | PfHsp90 set2 | MITF TRPM1 HTS | Glyco luc inh | Wnt act | Alpha artifact
CCCCn1cnc2c(=S)nc(N)[nH]c21 | 57* | -1 | 9 | 0 | 0 | -1 | 3%
O=C(Cn1nc(-c2ccccc2)ccc1=O)NCCc1cccc(F)c1 | -15 | · | · | · | · | · | ·
Cc1ccc2cc(NC(=O)Cc3ccccc3)ccc2n1 | -1 | -81 | -7 | · | -2 | 2 | ·
CCNS(=O)(=O)c1ccc(NC(=O)CC(C)c2ccccc2)cc1 (stereo unspecified) | -2 | -2 | 7 | 3 | 0 | -1 | ·
Cc1ccccc1C1=C/C(=C(\SS/C(C(=O)c2ccc(OCC(=O)O)c(Cl)c2Cl)=C2\C=C(c3ccccc3C)SS2)C(=O)c2ccc(OCC(=O)O)c(Cl)c2Cl)SS1 | 53* | 8 | -22 | -1 | -5 | -4 | 5.2µM*
COC(=O)C1=C(C)N(Cc2cccc(C(F)(F)F)c2)C(=NCc2cc(OC)c(OC)c(OC)c2)NC1c1ccc(Cl)cc1 (stereo unspecified) | · | · | · | · | · | -28 | ·
COc1cccc(/C=N/NC(=S)NC2CC3CC2C2C=CCC32)c1O (stereo unspecified) | 3 | -9 | -8 | · | 2 | -2 | ·
CCc1sc(C(=O)Nc2nc(C)cs2)cc1C | 51* | -28 | 20 | 31 | -11 | 25 | -6%
Cc1c([N+](=O)[O-])cc(N2C(=O)C=CC2=O)cc1[N+](=O)[O-] | 55* | 50 | · | -47 | 1 | · | -1%
COc1ccc(-c2cc3ccc(OCc4nn[nH]n4)cc3oc2=O)cc1OC | -3 | 5 | -5 | · | 0 | -2 | ·
C=CCOc1ccc(/C=C2\SC(=S)N(NS(=O)(=O)c3ccc(C)cc3)C2=O)cc1 | 55* | -2 | 2 | 0 | 2 | 3 | -14%
CN(Cc1nc2ccccc2c(=O)[nH]1)C(=O)c1cc2c(s1)CCCCC2 | 52* | -4 | -1 | 1 | 1 | -1 | -2%
C=CCN=C1NN=C(c2cc(C)n(CCOC)c2C)CS1 | 9 | 24 | 12 | -19 | -5 | -9 | ·
CCN(CC)CCCN=C(C)C1=C(O)c2ccccc2C1=O | 66* | · | · | · | -4 | 2 | -1%
Oc1cccc(NC(=S)N=Nc2c(O)[nH]c3ccc(Br)cc23)c1 | 67* | -9 | 18 | 11 | 0 | -2 | -11%
CCN(CC)S(=O)(=O)c1cccc(-c2nnc(SCCCC(=O)c3ccc(F)cc3)o2)c1 | 127* | 11 | · | · | -5 | -5 | -1%
Cc1cc2ccccn2c1C(=S)NC(=O)c1ccccc1 | 55* | 22 | 14 | -22 | -1 | 4 | 10µM*
CNCCCOc1ccc2c(c1)CCC2 | 61* | -16 | -5 | 16 | -1 | 0 | -4%
NC(=O)c1[nH]cnc1N=NN(CCO)Cc1ccccc1 | 69* | · | · | · | 0 | 1 | -2%
CC(C)c1ccc(C(C)NC(=O)C2CCCC2)cc1 (stereo unspecified) | -3 | -1 | 10 | · | -3 | 0 | ·
COC(=O)c1cccc(NC(=O)c2cc3ccccc3o2)c1 | -2 | -62 | -16 | 66 | -4 | 15 | ·
CCC1CC(CSc2ncn[nH]2)OC1=O (stereo unspecified) | 56* | 0 | · | · | 0 | -4 | -2%
CNc1c(N)n(Cc2ccccc2)c(=O)[nH]c1=O | 64* | -2 | 18 | · | 3 | · | -7%
COc1cc(NC(=O)c2ccccc2-n2cnnn2)cc(OC)c1 | -6 | -4 | · | 1 | 2 | -3 | ·
Cn1cccc1C=NNC(=O)c1cc(-c2ccc(Cl)cc2)n[nH]1 | -5 | · | · | · | · | · | ·
SMILES | NSD2 HMT inh | MITF TRPM1 inh | PfHsp90 set2 | MITF TRPM1 HTS | Glyco luc inh | Wnt act | Alpha artifact
CC(=O)NC(c1cccc(F)c1)c1nc(-c2ccccc2C)cs1 (stereo unspecified) | 13 | · | · | · | 19 | -1 | ·
COc1ccccc1NC(=S)Nc1cccc2cnccc12 | 82* | 17 | 12 | -15 | 7 | 2 | -1%
CCCCn1c(NS(=O)(=O)c2ccccc2)c(S(=O)(=O)c2ccc(C)cc2)c2nc3ccccc3nc21 | 102* | 11 | 0 | -11 | 2 | 5 | -2%
COc1ccc(/C=C/c2nc3ccccc3n2Cc2ccccc2OC)cc1 | -4 | -18 | 19 | 18 | -8 | -14 | ·
COc1ccccc1CNC(=O)C1CCN(S(=O)(=O)c2ccc(N3CCCC3=O)cc2)CC1 | -1 | -10 | -4 | 8 | -5 | -2 | ·
COC(=O)c1sccc1NC(=O)c1ccc(Cl)s1 | 0 | 15 | -20 | -13 | 2 | -1 | ·
Cc1cc(C(=O)COC(=O)c2ccc([N+](=O)[O-])o2)c(C)n1CC1CCCO1 (stereo unspecified) | 54* | -16 | 3 | 17 | -3 | 3 | -5%
Cc1cc(F)c(F)c(C(=O)N2C(C)CCCC2C)c1Cl (stereo unspecified) | 58* | · | 11 | · | -1 | 1 | 2%
CCC(CC)c1nnc(NC(=O)CCS(=O)(=O)Cc2ccccc2)s1 | 61* | 4 | 31 | -1 | -11 | -2 | -1%
CN(C)c1cccc2c1c(NC(=O)Nc1ccccc1)nn2C | 88* | 9 | -2 | · | 1 | 2 | -1%
CCOC(=O)c1c(NC(N)=O)sc(C)c1C | 3 | 12 | -4 | -10 | 4 | · | ·
CCN(CC)CCNC(=O)/C(=C\c1cccn1C)NC(=O)c1cccs1 | 55* | 5 | -17 | -1 | 0 | · | -4%
CCCCn1c(SCC(=O)c2ccc(O)c(O)c2)nc2ccsc2c1=O | 36 | 2 | -31 | -3 | 0 | · | ·
COc1ccccc1NC(=O)C(C)OC(=O)CCNS(=O)(=O)c1cccc(C(F)(F)F)c1 (stereo unspecified) | 105* | 1 | 1 | -4 | 4 | -5 | -3%
COc1ccc(-c2csc(N3C(=O)C4C5c6ccccc6C(c6ccccc65)C4C3=O)n2)cc1 (stereo unspecified) | -2 | 10 | -27 | -11 | 0 | · | ·
CCCCCCNc1nc(Cl)nc(NC(C)(C)CO)n1 | 0 | 0 | 7 | 1 | -1 | 2 | ·
CCOc1nc2c(c(C)nn2-c2ccccc2)c(C)c1CCC(=O)N1CCN(c2ccccn2)CC1 | -2 | · | · | · | · | · | ·
Cc1ccccc1NC(=O)N(C)[C@H]1C[C@H]2c3[nH]c4c(-c5ccc6c(c5)OCO6)cccc4c3CCN2C(=O)[C@H]1[C@H](C)O | · | · | · | · | · | -3 | ·
COc1ccc2c(c1)c1nc3ccccc3nc1n2CCn1c(=O)oc2ccccc21 | 58* | 20 | -9 | -16 | 3 | -3 | 0%
